Measured values taken from PubChem BioAssay (NCATS).
Inconclusive results are not listed. Where a call stands in place of a potency, no number is given. Active and inactive are the calls of the source. The call rests on the fitted dose curve; in most records, active means well fitted inhibition curve with a large enough effect; inconclusive means small, poorly fitted or top-dose-only effect, or effect the other way; inactive means flat fitted curve, though single readings scatter.

Test: Quantitative high throughput screen for delayed death inhibitors of the malarial parasite plastid, 48 hour incubation (AID 488752); further: nearly all actives have a fitted effect of over 65% in size
Conditions: Plasmodium falciparum growth; series mostly up to 28.7 µM
From the text: NIH Molecular Libraries Probe Production Network [MLPCN]
NIH Chemical Genomics Center [NCGC]
Assay Provider: David Fidock and Eric Ekland, Columbia University
The goal of this screen is to discover new antimalarial compounds that act by inhibiting the development of the apicoplast in the malarial parasite Plasmodium falciparum. The biochemical processes that make this organelle essential for erythrocytic stage parasites are not well understood. However, antibiotics, such as azithromycin and tetracycline, which target the apicoplast translational machinery, have a potent antimalarial effect.
We have developed a cell-based assay that measures parasite growth based on the expression of an integrated copy of a firefly luciferase reporter. To detect small molecules that cause this 'delayed death' phenotype, erythrocytes infected with the luciferase-expressing parasites were incubated with compounds for either one or two generations, corresponding to 48 and 96 hours, respectively. Compounds that inhibit parasite growth in the second generation, but not the first, should be enriched in antimalarials that target the apicoplast. Growth inhibition is detected by a decrease in luciferase activity
Four microliters of culture medium (RPMI 1640 with 0.5% w/v Albumax (GIBCO), 24 mM sodium bicarbonate and 10 ug/mL gentamycin) were dispensed by a Multi-drop Combi into white solid 1536-well plates (Grenier) and 23 nL compound was added by a pin tool. Four microliters of infected erythrocytes (2% hematocrit, 0.1% parasitemia final concentration) in culture medium were dispensed and the plates incubated for 48 hours at 37 C in 5% CO2. Two microliters of luciferase detection reagent was added and luminescence was detected by a ViewLux (PerkinElmer) reader
Potency means the concentration at half of the fitted maximal effect.

Row | SMILES | Potency
1 | COc1cc2ncnc(Nc3cccc(Cl)c3)c2cc1OC | 2.62 µM (active)
2 | Nc1nc(N)c2nc(CNc3ccc(C(=O)NC(CCC(=O)O)C(=O)O)cc3)cnc2n1 (configuration not stated) | inactive
3 | CC1=C(C(=O)O)N2C(=O)[C@@H](NC(=O)C(N)c3ccccc3)[C@H]2SC1 (some centres not stated) | inactive
4 | OCc1ccc(-c2nn(Cc3ccccc3)c3ccccc23)o1 | inactive
5 | CC(C)NCC(O)c1ccc(NS(C)(=O)=O)cc1 (configuration not stated) | inactive
6 | Cc1ccc(S(=O)(=O)N[C@@H](Cc2ccccc2)C(=O)CCl)cc1 | inactive
7 | NC(=O)c1cccc(N)c1 | inactive
8 | CC(=O)[C@H]1CC[C@H]2[C@@H]3CCC4=CC(=O)CC[C@]4(C)[C@H]3CC[C@]12C | inactive
9 | O=C(O)C1CCCN(CCC=C(c2ccccc2)c2ccccc2)C1 (configuration not stated) | inactive
10 | CC(C)(C)NC(=O)[C@H]1CC[C@H]2[C@@H]3CC[C@H]4NC(=O)C=C[C@]4(C)[C@H]3CC[C@]12C | inactive
11 | CCN1CCCC1CNC(=O)c1cc(S(N)(=O)=O)ccc1OC (configuration not stated) | inactive
12 | CCCCS(=N)(=O)CCC(N)C(=O)O (configuration not stated) | 2.08 µM (active)
